Results filed as inconclusive are left out. Activity calls are given as the source filed them. Calls come from the whole dose curve; as a rule, active = well fitted curve in the direction sought with a large enough effect; inconclusive = small, poorly fitted or top-dose-only effect, or another doubt; inactive = no such curve, though single readings can be large; an effect the other way counts as inactive or inconclusive.
What was measured:
HACAT = assay: qHTS assay to identify novel small-molecules to repurpose for Merkel cell carcinoma treatment (AID 1296009); conditions: MCC and control cell lines, CellTiter-Glo viability, 72 h; at 44.8 µM (top of the series) unless noted; note: nearly all actives have a fitted effect of over 60% in size
Outline: (§1)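 Luminescence from CellTiter-Glo, read 10 min after addition at room temperature, reported viability following a 72 hr, 37 degree celsius treatment with NPC or MIPE compounds in titration; values normalized to plate controls.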

NIH3T3 = assay: as above; conditions: MCC and control cell lines, CellTiter-Glo viability, 72 h; at 44.8 µM (top of the series) unless noted
Outline: as §1

C33A = assay: Primary qHTS to identify gynecologic anti-cancer compounds using libraries of approved drugs and bioactive compounds (AID 1345084); conditions: Gynecologic cancer cell panel viability, ATPlite luminescence, 48 h; series mostly up to 57.5 µM; note: % is set by controls: 0 for no effect and ±100 for the full control effect; nearly all actives have a fitted effect of over 55% in size
Outline: (§2)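 Luminescence from the ATPlite ATP-monitoring reagent indicates viable cell number; lower signal means cytotoxicity. Cells received compound 16 h after seeding and were exposed for 48 h across five concentrations.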

CASKI = assay: as above; conditions: Gynecologic cancer cell panel viability, ATPlite luminescence, 48 h; series mostly up to 57.5 µM
Outline: as §2

Es-2 = assay: as above; conditions: Gynecologic cancer cell panel viability, ATPlite luminescence, 48 h; series mostly up to 57.5 µM
Outline: as §2

HeLa = assay: as above; conditions: Gynecologic cancer cell panel viability, ATPlite luminescence, 48 h; series mostly up to 57.5 µM
Outline: as §2

Hek293T = assay: as above; conditions: Gynecologic cancer cell panel viability, ATPlite luminescence, 48 h, control line for the selectivity index; series mostly up to 57.5 µM
Outline: as §2

JEG-3 = assay: as above; conditions: Gynecologic cancer cell panel viability, ATPlite luminescence, 48 h; series mostly up to 57.5 µM
Outline: as §2

OV90 = assay: as above; conditions: Gynecologic cancer cell panel viability, ATPlite luminescence, 48 h; series mostly up to 57.5 µM
Outline: as §2

PA-1 = assay: as above; conditions: Gynecologic cancer cell panel viability, ATPlite luminescence, 48 h; series mostly up to 57.5 µM
Outline: as §2

SKOV3 = assay: as above; conditions: Gynecologic cancer cell panel viability, ATPlite luminescence, 48 h; series mostly up to 57.5 µM
Outline: as §2

Tov-21-G = assay: as above; conditions: Gynecologic cancer cell panel viability, ATPlite luminescence, 48 h; series mostly up to 57.5 µM
Outline: as §2

Tov112D = assay: as above; conditions: Gynecologic cancer cell panel viability, ATPlite luminescence, 48 h; series mostly up to 57.5 µM
Outline: as §2

CAOV3 = assay: as above; conditions: Gynecologic cancer cell panel viability, ATPlite luminescence, 48 h; series mostly up to 57.5 µM
Outline: as §2

CC(=O)N[C@H]1[C@H](O[C@H]2CC[C@]3(C)C4CC=C5[C@@H]6CC(C)(C)CC[C@]6(C(=O)O)[C@H](O)C[C@@]5(C)[C@]4(C)CC[C@H]3C2(C)C)O[C@H](CO)[C@@H](O)[C@@H]1O (some centres undefined)
inactive: outcome (HACAT) inactive [at 17.4 µM] | outcome (NIH3T3) inactive [at 17.4 µM] | Potency (C33A) | outcome (CASKI) | Potency (Es-2) | Potency (HeLa) | Potency (Hek293T) | Potency (JEG-3) | Potency (OV90) | Potency (PA-1) | Potency (SKOV3) | Potency (Tov-21-G) | Potency (Tov112D)

C=C1C(O)CC2C(C(=O)O)=COC(OC3OC(CO)C(O)C(O)C3OC(=O)/C=C\c3ccc(O)cc3)C12 (centres undefined)
inactive: outcome (HACAT) inactive [at 17.4 µM] | outcome (NIH3T3) inactive [at 17.4 µM] | Potency (CAOV3) | outcome (CASKI) | Potency (Es-2) | Potency (HeLa) | Potency (Hek293T) | Potency (JEG-3) | Potency (OV90) | Potency (PA-1) | Potency (SKOV3) | Potency (Tov-21-G) | Potency (Tov112D)

COc1ccc(Oc2c(Cl)cnn(C3c4ccccc4-c4ccccc43)c2=O)cc1
inactive: outcome (HACAT) | outcome (NIH3T3) | Potency (C33A) | outcome (CASKI) | Potency (Es-2) | Potency (HeLa) | Potency (Hek293T) | Potency (JEG-3) | Potency (OV90) | Potency (PA-1) | Potency (SKOV3) | Potency (Tov-21-G) | Potency (Tov112D)

C[C@@H]1O[C@@H](O[C@H]2[C@@H]3C=CO[C@@H](O[C@@H]4O[C@H](CO)[C@@H](O)[C@H](O)[C@H]4O)[C@@H]3[C@@]3(CO)O[C@@H]23)[C@H](O)[C@H](O)[C@H]1OC(=O)/C=C/c1ccc(O)cc1
inactive: outcome (HACAT) inactive [at 17.4 µM] | Potency (C33A) | Potency (CAOV3) | outcome (CASKI) | Potency (Es-2) | Potency (HeLa) | Potency (Hek293T) | Potency (JEG-3) | Potency (OV90) | Potency (PA-1) | Potency (SKOV3) | Potency (Tov-21-G) | Potency (Tov112D)

COc1ccc(/C=C/C(=O)N2CCCC2)cc1
inactive: outcome (HACAT) | Potency (C33A) | Potency (CAOV3) | outcome (CASKI) | Potency (Es-2) | Potency (HeLa) | Potency (Hek293T) | Potency (JEG-3) | Potency (OV90) | Potency (PA-1) | Potency (SKOV3) | Potency (Tov-21-G) | Potency (Tov112D)

C[C@H]1CC(=O)C2=C(C1)C(O)C(O)[C@@]1(O)[C@H]2C(=O)c2cccc(O)c2[C@@H]1O (some centres undefined)
inactive: outcome (HACAT) | Potency (C33A) | Potency (CAOV3) | outcome (CASKI) | Potency (Es-2) | Potency (HeLa) | Potency (Hek293T) | Potency (JEG-3) | Potency (OV90) | Potency (PA-1) | Potency (SKOV3) | Potency (Tov-21-G) | Potency (Tov112D)

C[C@@H]1O[C@@H](O[C@H]2[C@H](OC(=O)[C@]34CCC(C)(C)C[C@H]3C3=CCC5[C@@]6(C)CC[C@H](O[C@@H]7O[C@H](CO[C@@H]8OC[C@H](O)[C@H](O)[C@H]8O[C@@H]8OC[C@@H](O)[C@H](O)[C@H]8O)[C@@H](O)[C@H](O)[C@H]7O)C(C)(C)C6CC[C@@]5(C)[C@]3(C)C[C@H]4O)O[C@H](CO)[C@@H](O)[C@@H]2O)[C@H](O[C@@H]2O[C@H](CO)[C@@H](O)[C@H](O)[C@H]2O)[C@H](O)[C@H]1O[C@@H]1OC[C@@H](O)[C@H](O[C@@H]2OC[C@@H](O)[C@H](O)[C@H]2O)[C@H]1O (some centres undefined)
inactive: outcome (HACAT) inactive [at 4.96 µM] | activity change, negative = cytotoxicity (C33A) 6.83% [at 6.55 µM] | activity change, negative = cytotoxicity (CAOV3) -0.37% [at 6.55 µM] | activity change, negative = cytotoxicity (CASKI) -2.72% [at 6.55 µM] | activity change, negative = cytotoxicity (Es-2) -1.37% [at 6.55 µM] | activity change, negative = cytotoxicity (HeLa) 0.0394% [at 6.55 µM] | activity change, negative = cytotoxicity (Hek293T) 6.55% [at 6.55 µM] | activity change, negative = cytotoxicity (JEG-3) 9.73% [at 6.55 µM] | activity change, negative = cytotoxicity (OV90) -1.86% [at 6.55 µM] | activity change, negative = cytotoxicity (PA-1) 1.34% [at 6.55 µM] | activity change, negative = cytotoxicity (SKOV3) 0% [at 6.55 µM] | activity change, negative = cytotoxicity (Tov-21-G) -2.86% [at 6.55 µM] | activity change, negative = cytotoxicity (Tov112D) 0.0551% [at 6.55 µM]

CCC(C)/C=C(C)/C=C/C1=CC2=C(Cl)C(=O)C(C)(OC(C)=O)C(=O)C2=CN1CCCCC(N)C(=O)O (centres undefined)
inactive: outcome (HACAT) inactive [at 17.4 µM] | Potency (C33A) | Potency (CAOV3) | outcome (CASKI) | Potency (Es-2) | Potency (HeLa) | Potency (Hek293T) | Potency (JEG-3) | Potency (OV90) | Potency (PA-1) | Potency (SKOV3) | Potency (Tov-21-G) | Potency (Tov112D)

CC(=O)O[C@H]1[C@H](O[C@H]2CC[C@]34C[C@]35CC[C@]3(C)[C@@H]([C@@]6(C)CC[C@@H](C(C)(C)O)O6)[C@@H](O)C[C@@]3(C)[C@@H]5C[C@H](O[C@@H]3O[C@H](CO)[C@@H](O)[C@H](O)[C@H]3O)[C@H]4C2(C)C)OC[C@@H](OC(C)=O)[C@@H]1O
inactive: outcome (HACAT) | Potency (C33A) | Potency (CAOV3) | outcome (CASKI) | Potency (Es-2) | Potency (HeLa) | Potency (Hek293T) | Potency (JEG-3) | Potency (OV90) | Potency (PA-1) | Potency (SKOV3) | Potency (Tov-21-G) | Potency (Tov112D)

CCOC(=O)C1=C(N)Oc2ccc(Cl)cc2C1C(C#N)C(=O)OCC (centres undefined)
inactive: outcome (HACAT) | Potency (C33A) | Potency (CAOV3) | outcome (CASKI) | Potency (Es-2) | Potency (HeLa) | Potency (Hek293T) | Potency (JEG-3) | Potency (OV90) | Potency (PA-1) | Potency (SKOV3) | Potency (Tov-21-G) | Potency (Tov112D)

CC1(C)CC2C3=CCC4[C@@]5(C)CC[C@H](OC6OCC(O)C(OC7OC(CO)C(O)C(O)C7O)C6O)C(C)(C)C5CC[C@@]4(C)[C@]3(C)C[C@H](O)[C@@]2(CO)[C@H](OC(=O)c2ccccc2)C1 (some centres undefined)
inactive: outcome (HACAT) inactive [at 9.27 µM] | activity change, negative = cytotoxicity (C33A) -0.821% [at 11.6 µM] | activity change, negative = cytotoxicity (CAOV3) -7.46% [at 11.6 µM] | activity change, negative = cytotoxicity (CASKI) -3.21% [at 11.6 µM] | activity change, negative = cytotoxicity (Es-2) -3.08% [at 11.6 µM] | activity change, negative = cytotoxicity (HeLa) 2.29% [at 11.6 µM] | activity change, negative = cytotoxicity (Hek293T) 17.5% [at 11.6 µM] | activity change, negative = cytotoxicity (JEG-3) 8.97% [at 11.6 µM] | activity change, negative = cytotoxicity (OV90) 18.5% [at 11.6 µM] | activity change, negative = cytotoxicity (PA-1) 10.1% [at 11.6 µM] | activity change, negative = cytotoxicity (SKOV3) 0% [at 11.6 µM] | activity change, negative = cytotoxicity (Tov-21-G) 6.98% [at 11.6 µM] | activity change, negative = cytotoxicity (Tov112D) -1.17% [at 11.6 µM]

CC(=O)/C=C/C1(O)C(C)CC(O[C@@H]2O[C@H](CO)[C@@H](O)[C@H](O)[C@H]2O)CC1(C)C (some centres undefined)
inactive: outcome (HACAT) inactive [at 17.4 µM] | Potency (C33A) | Potency (CAOV3) | outcome (CASKI) | Potency (Es-2) | Potency (HeLa) | Potency (Hek293T) | Potency (JEG-3) | Potency (OV90) | Potency (PA-1) | Potency (SKOV3) | Potency (Tov-21-G) | Potency (Tov112D)

CC1=C(CO)C2(C)CCCC(C)(C)C2C(O)C1O (centres undefined)
inactive: outcome (HACAT) | Potency (C33A) | Potency (CAOV3) | outcome (CASKI) | Potency (Es-2) | Potency (HeLa) | Potency (Hek293T) | Potency (JEG-3) | Potency (OV90) | Potency (PA-1) | Potency (SKOV3) | Potency (Tov-21-G) | Potency (Tov112D)

From PubChem BioAssay (NCATS)
